Assay [1] can be described thus: antimalarial activity against Dd2 strain (AID 2302;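 active means growth inhibition above 50% at the single 2 µM test dose, taken to imply half-maximal potency below 2 µM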;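 further: 0% = DMSO untreated growth and 100% = chloroquine plus artemisinin killed control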). The note with it: P. falciparum Dd2 in RBCs, LDH growth readout, 72 h; at 2 µM; stronger effect = higher value.
Assay [2] can be described thus: HepG2 cytotoxicity, primary screen, cytotoxicity control for P. falciparum antimalarial project, cell-based, ATP luminescence (AID 2303;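 active means inhibition above 50%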;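 further: 0% = DMSO wells and 100% = digitonin-killed cells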). Conditions: HepG2 viability, 24-48 h, at 10 µM, stronger effect = higher value.
The target in assay [3] is L-lactate dehydrogenase (Plasmodium falciparum (isolate CDC / Honduras)) (UniProt Q27743). Description: PfLDH activity inhibition – cell lysate, 3D7 strain, counter-screen for P. falciparum growth inhibition project (AID 2304).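 Further: 0% = vehicle and 100% = reference inhibitor.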 Conditions: P. falciparum 3D7 crude extract, LDH APAD/NBT absorbance; at 2 µM; stronger effect = higher value.
Assay [4] can be described thus: inhibition of 3D7 malaria parasite growth – strain 3D7 (AID 2306).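 Further: 0% = DMSO wells and 100% = chloroquine plus artemisinin control wells.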 The note with it: P. falciparum 3D7 erythrocytic growth, LDH absorbance, 72 h; at 2 µM; stronger effect = higher value.
The target in assay [5] is Calcium-dependent protein kinase 1 (Plasmodium falciparum (isolate 3D7)) (UniProt P62344). Description: PfCDPK1 kinase inhibitors, biochemical, TCAMS library (AID 1159585; cut-off not given, nearly all actives have IC50 up to about 0.98 µM;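 further: inhibitors leave more ATP so luminescence rises with inhibition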). Conditions: recombinant PfCDPK1, Kinase-Glo ATP depletion luminescence.
Assay [6] concerns the target Plasmodium falciparum protein kinase 6 (PK6, PF3D7_1337100) (UniProt Q8IDW1). Description: PfPK6 kinase inhibitors, biochemical, TCAMS library (AID 1159586). The note with it: recombinant PfPK6, Kinase-Glo ATP depletion luminescence.
Assay [7] has as its target Protein kinase 7 (PK7), Plasmodium falciparum 3D7 (PF3D7_0213400) (UniProt Q7YTF7). Briefly: inhibition of Plasmodium PK7 catalytic activity – biochemical, TCAMS antimalarial set, Kinase-Glo luminescence (AID 1159587). Conditions: recombinant PfPK7, Kinase-Glo ATP depletion luminescence. (In Kinase-Glo more light means more ATP remaining.)
Assay [8] addresses Calcium-dependent protein kinase 4 (Plasmodium falciparum (isolate 3D7)) (UniProt Q8IBS5). Description: PfCDPK4 kinase inhibitors, biochemical, TCAMS library (AID 1159588; cut-off not given, nearly all actives have IC50 up to about 0.91 µM). The note with it: recombinant PfCDPK4, Kinase-Glo ATP depletion luminescence.

Values without a mark were called inactive. For part of these data: Potency and affinity values are given separately. Active and inactive are the calls of the source. Unless noted, how the calls were made is not given here.

Drawing on PubChem BioAssay, this text covers growth inhibition, inhibition and outcome for 21 compounds.

Sequence of Plasmodium falciparum protein kinase 6 (PK6, PF3D7_1337100) (Q8IDW1 1-305): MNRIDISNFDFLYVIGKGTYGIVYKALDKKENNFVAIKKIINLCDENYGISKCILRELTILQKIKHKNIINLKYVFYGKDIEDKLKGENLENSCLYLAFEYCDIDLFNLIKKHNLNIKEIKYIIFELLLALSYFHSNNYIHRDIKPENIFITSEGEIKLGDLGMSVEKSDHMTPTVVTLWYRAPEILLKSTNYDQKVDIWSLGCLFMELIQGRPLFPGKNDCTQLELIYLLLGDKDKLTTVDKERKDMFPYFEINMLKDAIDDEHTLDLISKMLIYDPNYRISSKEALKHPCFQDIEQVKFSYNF
Sequence of Calcium-dependent protein kinase 1 (Plasmodium falciparum (isolate 3D7)) (P62344 whole entry, looked up): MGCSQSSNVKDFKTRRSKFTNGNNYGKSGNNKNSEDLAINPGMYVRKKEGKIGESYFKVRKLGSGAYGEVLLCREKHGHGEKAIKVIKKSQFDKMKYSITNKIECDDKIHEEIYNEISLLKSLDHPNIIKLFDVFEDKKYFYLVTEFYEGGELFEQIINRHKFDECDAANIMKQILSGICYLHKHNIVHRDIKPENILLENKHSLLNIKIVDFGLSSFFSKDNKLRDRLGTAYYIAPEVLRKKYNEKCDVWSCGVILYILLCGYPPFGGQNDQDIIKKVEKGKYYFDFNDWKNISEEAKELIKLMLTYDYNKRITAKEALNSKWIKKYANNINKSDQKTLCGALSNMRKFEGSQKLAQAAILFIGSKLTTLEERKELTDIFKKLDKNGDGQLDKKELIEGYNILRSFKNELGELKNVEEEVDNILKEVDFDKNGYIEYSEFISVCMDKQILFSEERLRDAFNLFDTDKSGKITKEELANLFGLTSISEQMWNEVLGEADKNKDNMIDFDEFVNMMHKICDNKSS
Sequence of Protein kinase 7 (PK7), Plasmodium falciparum 3D7 (PF3D7_0213400) (Q7YTF7 1-343): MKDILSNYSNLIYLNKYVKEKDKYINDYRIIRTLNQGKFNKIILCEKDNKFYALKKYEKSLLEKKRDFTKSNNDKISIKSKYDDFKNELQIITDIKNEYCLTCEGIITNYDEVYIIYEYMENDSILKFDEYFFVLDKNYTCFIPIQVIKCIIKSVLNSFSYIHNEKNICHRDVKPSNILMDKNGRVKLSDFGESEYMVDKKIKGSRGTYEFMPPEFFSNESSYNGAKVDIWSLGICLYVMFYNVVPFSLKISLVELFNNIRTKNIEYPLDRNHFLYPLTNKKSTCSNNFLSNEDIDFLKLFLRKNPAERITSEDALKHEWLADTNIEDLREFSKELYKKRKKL
Sequence of Calcium-dependent protein kinase 4 (Plasmodium falciparum (isolate 3D7)) (Q8IBS5 whole entry, looked up): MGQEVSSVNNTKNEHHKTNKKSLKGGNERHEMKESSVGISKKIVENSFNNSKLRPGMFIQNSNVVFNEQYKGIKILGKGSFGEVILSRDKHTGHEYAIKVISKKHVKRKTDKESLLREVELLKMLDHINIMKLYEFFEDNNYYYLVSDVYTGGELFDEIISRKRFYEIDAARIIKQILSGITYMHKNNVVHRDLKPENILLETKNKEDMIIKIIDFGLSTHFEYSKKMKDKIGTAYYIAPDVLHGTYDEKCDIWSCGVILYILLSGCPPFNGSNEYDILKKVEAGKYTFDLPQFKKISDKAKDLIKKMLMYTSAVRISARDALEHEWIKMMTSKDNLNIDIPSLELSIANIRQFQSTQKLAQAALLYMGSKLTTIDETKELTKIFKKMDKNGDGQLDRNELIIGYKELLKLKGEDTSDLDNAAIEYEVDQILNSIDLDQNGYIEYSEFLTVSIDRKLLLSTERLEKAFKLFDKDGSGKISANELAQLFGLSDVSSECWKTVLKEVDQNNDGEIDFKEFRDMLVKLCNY
Sequence of L-lactate dehydrogenase (Plasmodium falciparum (isolate CDC / Honduras)) (Q27743 whole entry, looked up): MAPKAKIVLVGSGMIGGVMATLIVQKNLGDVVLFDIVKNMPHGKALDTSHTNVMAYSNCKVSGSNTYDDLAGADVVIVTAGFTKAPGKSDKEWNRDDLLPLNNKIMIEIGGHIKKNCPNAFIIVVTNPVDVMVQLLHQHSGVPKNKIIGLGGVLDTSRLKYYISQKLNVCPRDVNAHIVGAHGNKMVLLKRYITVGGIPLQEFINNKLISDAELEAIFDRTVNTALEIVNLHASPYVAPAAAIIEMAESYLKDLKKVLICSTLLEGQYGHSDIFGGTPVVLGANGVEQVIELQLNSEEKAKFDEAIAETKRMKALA

The inhibition is the change of the read-out against control, counted positive when it falls. Turning to `CCC(C)NC(=O)Nc1ccc(-c2cccc(-c3nc4ccc(C(F)(F)F)cc4[nH]3)c2)cc1` (stereo not drawn), the growth inhibition was -1% in assay [1] and 97% (active) in assay [4]. Moreover, the inhibition was 45% in assay [2] and 0% in assay [3]. The result in assay [5], in assay [6], in assay [7] and in assay [8] was inactive.

With `O=C(CSc1nc2ccccc2c(=O)n1CC1CCCO1)Nc1cc(C(F)(F)F)ccc1Cl` (stereo not drawn), the results for the growth inhibition in assay [1] and in assay [4] were 95% (active) and 97% (active), respectively. Also, the inhibition in assay [2] is 12%; in assay [3] it was -2%. The result in assay [5], in assay [6], in assay [7] and in assay [8] was inactive.

With `O=C(Nc1cccc(CN2CCCN(Cc3cccnc3)CC2)c1)c1cc2ccccc2s1`, the growth inhibition in assay [1] was 28%; in assay [4] it was 92% (active). Besides, the inhibition in assay [2] is 15%; in assay [3] it was 1%. The result in assay [5], in assay [6], in assay [7] and in assay [8] was inactive.

`O=C(Nc1nc2ccc(Cl)cc2s1)c1csnn1`: the growth inhibition in assay [1] was 99% (active); in assay [4], 96% (active). The figures for the inhibition in assay [2] and in assay [3] were 15% and 3%, respectively. Besides, the result in assay [5], in assay [6], in assay [7] and in assay [8] was inactive.

Regarding `CCN(CC)CCCn1c(N)c(-c2nc3ccccc3[nH]2)c2nc(C#N)c(C#N)nc21`, the values for the growth inhibition in assay [1] and in assay [4] were 99% (active) and 100% (active), respectively. In addition, the inhibition in assay [2] was 8%; in assay [3], 2%. For the same compound, the result in assay [5], in assay [6], in assay [7] and in assay [8] was inactive.

In the case of `COc1cc(NC(=O)c2sc(-c3ccc(Cl)cc3)cc2NC(=O)CN2CC[C@@H](O)C2)ccc1OCCN1CCCC1`, the growth inhibition is 79% (active) in assay [1] and 90% (active) in assay [4]. The results for the inhibition in assay [2] and in assay [3] were 56% (active) and 6%, respectively. Moreover, the outcome in assay [5], in assay [6], in assay [7] and in assay [8] was inactive.

Consider `CCCN1CCN(Cc2ccc(C(=O)Nc3ccc(Cl)cc3)cc2)CC1`, for which the growth inhibition in assay [1] was 14%; in assay [4], 94% (active). Further, the inhibition was 48% in assay [2] and -2% in assay [3]. Further, the result in assay [5], in assay [6], in assay [7] and in assay [8] was inactive.

Turning to `COc1cc(Cc2cnc(N)nc2N)ccc1OCC(=O)Nc1ccc(C)cc1`, the growth inhibition in assay [1] is 18%; in assay [4], 95% (active). The inhibition is 10% in assay [2] and -2% in assay [3]. Also, the outcome in assay [5], in assay [6], in assay [7] and in assay [8] was inactive.

Take `Cc1ccc(NS(=O)(=O)c2cccs2)cc1-c1cccc(C(=O)Nc2ccc(F)cc2)c1`: the growth inhibition in assay [1] is 100% (active); in assay [4] it was 99% (active). Also, the inhibition was 38% in assay [2] and 0% in assay [3]. The outcome in assay [5], in assay [6], in assay [7] and in assay [8] was inactive.

With `Cc1cc(Nc2ccc(C)c(C)c2)n2nc(C)nc2n1`, the growth inhibition is 45% in assay [1] and 95% (active) in assay [4]. The inhibition in assay [2] is 10%; in assay [3] it was -5%. Further, the outcome in assay [5], in assay [6], in assay [7] and in assay [8] was inactive.

As for `COc1cc(CC2c3cc(O)c(Cl)cc3CCN2C)c(OC)cc1C` (stereo not drawn), the growth inhibition in assay [1] is 88% (active); in assay [4] it was 99% (active). The inhibition in assay [2] was 10%; in assay [3] it was 0%. For the same compound, the result in assay [5], in assay [6], in assay [7] and in assay [8] was inactive.

For the compound `O=C(Nc1ccc(OC2CCN(Cc3ccccc3)C2)c(Cl)c1)c1ccsc1` (stereo not drawn), the results for the growth inhibition in assay [1] and in assay [4] were 75% (active) and 93% (active), respectively. Further, the inhibition in assay [2] is 12%; in assay [3], 1%. The result in assay [5], in assay [6], in assay [7] and in assay [8] was inactive.

`O=c1[nH]c2ccc(Nc3nccc(NCCc4ccccc4)n3)cc2[nH]1`: the growth inhibition in assay [1] is 6%; in assay [4], 101% (active). The inhibition in assay [2] is -1%; in assay [3] it was 3%. Further, the outcome in assay [5], in assay [6], in assay [7] and in assay [8] was inactive.

Regarding `O=C(Nc1ccccc1F)NC1CCN(c2ccnc(Nc3ccc(F)cc3)n2)C1` (stereo not drawn), the growth inhibition was 74% (active) in assay [1] and 95% (active) in assay [4]. Besides, the inhibition was 0% in assay [2] and -7% in assay [3]. For the same compound, the result in assay [5], in assay [6], in assay [7] and in assay [8] was inactive.

Regarding `CCCCNC(=O)[C@H](CC1CCCCC1)NC(=O)c1ccc(O)c(-c2ccc(Cl)c(Cl)c2)c1`, the figures for the growth inhibition in assay [1] and in assay [4] were 99% (active) and 98% (active), respectively. Also, the inhibition in assay [2] was -9%; in assay [3] it was -1%. For the same compound, the result in assay [5], in assay [6], in assay [7] and in assay [8] was inactive.

For the compound `N#Cc1ccc(-c2ccc(C(=O)NCCCCN3CCC(c4cn(CCO)c5ccccc45)CC3)cc2)cc1`, the growth inhibition in assay [1] was 43%; in assay [4], 93% (active). The inhibition was 23% in assay [2] and 4% in assay [3]. For the same compound, the outcome in assay [5], in assay [6], in assay [7] and in assay [8] was inactive.

In the case of `CC1(C)N=C(N)N=C(N)N1c1ccc(Cl)c(Cl)c1`, the growth inhibition in assay [1] was 56% (active); in assay [4], 95% (active). Besides, the inhibition was 67% (active) in assay [2] and 0% in assay [3]. In addition, the outcome in assay [5], in assay [6], in assay [7] and in assay [8] was inactive.

Regarding `CCC1(CC)CN(c2ccccc2)c2ccc(O)cc2S(=O)(=O)C1CC(C)C` (stereo not drawn), the growth inhibition in assay [1] is 89% (active); in assay [4] it was 96% (active). Further, the inhibition in assay [2] was -7%; in assay [3] it was 2%. The result in assay [5], in assay [6], in assay [7] and in assay [8] was inactive.

Take `CCOC(=O)c1[nH]c(-c2ccccc2)nc1NC(=S)NC1CCCCC1`: the growth inhibition in assay [1] was 1%; in assay [4], 96% (active). The inhibition in assay [2] was 6%; in assay [3], 1%. For the same compound, the result in assay [5], in assay [6], in assay [7] and in assay [8] was inactive.

Regarding `COc1ccc(C(=O)[C@H]2C[C@@H]2CN(C)CCC(O)c2ccc(Cl)c(Cl)c2)cc1` (stereo partly drawn), the growth inhibition in assay [1] was 86% (active); in assay [4] it was 94% (active). Also, the inhibition in assay [2] was 24%; in assay [3], -8%. Further, the outcome in assay [5], in assay [6], in assay [7] and in assay [8] was inactive.

As for `COc1ccc(NC(=O)Nc2cccc(-c3ccncc3)c2)cc1N1CCN(C)CC1`, the growth inhibition in assay [1] was 57% (active); in assay [4], 98% (active). In addition, the inhibition is 9% in assay [2] and 5% in assay [3]. For the same compound, the outcome in assay [5], in assay [6], in assay [7] and in assay [8] was inactive.
